High-throughput results as filed in PubChem.
Luciferase inh: blocks purified firefly luciferase enzyme activity; P08659; purified P. pyralis luciferase, luminescence, biochemical; Potency, µM (titrated, usually from 115 µM), most hits filed as inhibitors; 76,000 tested, 2.5% active; AID 1347043; also: nearly all actives have a fitted effect of over 65% in size
Target sequence (P08659 whole entry, looked up): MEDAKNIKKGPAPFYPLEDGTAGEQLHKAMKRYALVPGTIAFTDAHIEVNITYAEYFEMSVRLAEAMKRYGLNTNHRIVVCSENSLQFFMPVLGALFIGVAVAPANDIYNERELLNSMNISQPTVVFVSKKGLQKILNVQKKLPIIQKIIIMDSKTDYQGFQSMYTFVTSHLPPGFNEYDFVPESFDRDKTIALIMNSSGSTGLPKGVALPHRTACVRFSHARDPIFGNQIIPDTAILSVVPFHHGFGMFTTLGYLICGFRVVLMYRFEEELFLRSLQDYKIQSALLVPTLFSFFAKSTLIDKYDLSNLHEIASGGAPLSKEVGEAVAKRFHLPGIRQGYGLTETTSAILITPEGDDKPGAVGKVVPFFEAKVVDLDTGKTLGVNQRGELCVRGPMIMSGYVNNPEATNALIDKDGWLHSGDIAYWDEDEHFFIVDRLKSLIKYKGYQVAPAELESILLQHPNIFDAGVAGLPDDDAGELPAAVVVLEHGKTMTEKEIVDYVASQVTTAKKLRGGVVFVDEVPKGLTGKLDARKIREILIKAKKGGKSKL
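Purified 10nM P. pyralis luciferase with 10uM D-luciferin and 10uM ATP in 50mM Tris acetate pH 7.5, 10mM Mg acetate, 0.01% Tween-20, 0.05% BSA. qHTS titration; luminescence read by CCD imager.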
NPR1 antag: antagonists of human natriuretic peptide receptor Npr1. P16066. HEK293 hNpr1 GloSensor cGMP, ANP-stimulated luminescence. Potency, µM (highest dose often 46.3 µM), for the others: at the top dose activity change, negative = inhibition, hits mostly inhibitors. 76,000 tested, 1.6% active; calls by dose curve; also: nearly all actives have a fitted effect of over 60% in size
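Compound pre-incubated 30 min at room temperature on GloSensor-loaded HEK293 cells stably carrying hNpr1 and the pGS-40F cGMP biosensor. Stimulation uses hNppA at 0.1 nM final; luminescence is taken at baseline and 20 min post-agonist.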
3T3 cytotox: kills NIH 3T3 cells. NIH 3T3 viability, CellTiter-Glo ATP luminescence, 48-72 h. Potency, µM (doses to about 96.7 µM), for the others: at the highest dose activity change, negative = cytotoxicity, hits mostly inhibitors. 94,000 tested, 4.3% active. AID 1345082; also: nearly all actives have a fitted effect of over 55% in size
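Cells were seeded at 400 per well, treated with pin-transferred compound, and kept 48 or 72 hr at 37 °C before CellTiter-Glo addition and luminescence imaging of cellular ATP.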
GPT2 inhibitor: GPT2 alanine aminotransferase inhibition; Q8TD30; Potency, µM (doses to about 57.7 µM), inactives show at the top dose activity change, negative = inhibition, usual class: inhibitors; Recombinant GPT2, coupled pyruvate oxidase/HRP Amplex Red fluorescence; 100,000 tested, 0.25% active; AID 1671188; also: nearly all actives have a fitted effect of over 60% in size
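Recombinant GPT2 (10ng/uL) with 250uM a-KG and 2mM L-alanine, 30 min at room temperature, in HEPES pH 7.5 buffer. Pyruvate detected by pyruvate oxidase/HRP/Amplex Red fluorescence after 30 min in the dark; AOA (50uM) as positive control.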
HEK293 tox: HEK 293 cell cytotoxicity; AID 1345083; 94,000 tested, 6.6% active; Potency, µM (doses to about 115 µM), for the others: at the highest dose activity change, negative = cytotoxicity, hits mostly inhibitors; HEK 293 viability, ATP luminescence (CellTiter-Glo), 48-72 h; also: nearly all actives have a fitted effect of over 60% in size
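Cytotoxicity was scored by loss of ATP-coupled luminescence (CellTiter-Glo) in HEK 293 cells. Compound treatment ran 48 or 72 hr at 37 degree Celsius, 5% CO2, 95% humidity.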
* hit, by the source's call; [ ] = another dose, or the depositor's remark. A selection: hits, their analogues and other compounds. The true share with any hit is near 10%. Unless noted, calls follow the shape of the dose curve; as a rule, active = well fitted curve in the direction sought with a large enough effect; inconclusive = small, poorly fitted or top-dose-only effect, or another doubt; inactive = no such curve, though single readings can be large; an effect the other way counts as inactive or inconclusive. % is scaled to controls: 0 for no effect and ±100 for the full control effect; potency is read from the fitted curve at half-maximal effect.

How did O=C1Nc2ccc(-c3ccc(Cl)cc3)cc2C(=O)N2CCN(C(=O)C3CCCCC3)C[C@H]12 do in these assays?
Luciferase inh: inactive; NPR1 antag: -21%; 3T3 cytotox: inconclusive; GPT2 inhibitor: -1%; HEK293 tox: 40µM*

How did O=C(c1ccccc1Cl)N1CCC(C(=O)N2CCC(N3Cc4cccn4C3=O)CC2)CC1 do in these assays?
3T3 cytotox: -22%; GPT2 inhibitor: -2%; HEK293 tox: -27%

How did CCn1ncc(CN2CCCC(C(=O)N3CCN(c4ccccn4)CC3)CCNC(=O)CC2)c1C (centres undefined) do in these assays?
Luciferase inh: inactive; NPR1 antag: 3%; 3T3 cytotox: -7%; GPT2 inhibitor: 0%; HEK293 tox: -4%

How did O=C(Cc1c[nH]c2ncc(-c3ccsc3)cc12)NCc1cccnc1 do in these assays?
Luciferase inh: inactive; NPR1 antag: -14%[70.6 µM]; 3T3 cytotox: inconclusive; GPT2 inhibitor: -19%[88.5 µM]; HEK293 tox: inconclusive

Results for CC(C)CCN1CCCC2(CC(Cc3ccccc3)=NO2)C1 (centres undefined) ?
Luciferase inh: inactive; NPR1 antag: 9%[70.6 µM]; 3T3 cytotox: -20%[138 µM]; GPT2 inhibitor: -2%[88.5 µM]; HEK293 tox: 100µM*

Results for O=C(NCCc1ccc(Cl)cc1)c1ccc2nnc(-c3cc(F)ccc3F)n2c1 ?
3T3 cytotox: inconclusive; GPT2 inhibitor: -7%; HEK293 tox: inconclusive

Results for Fc1ccc(CCNc2nccc(-c3cccnc3)n2)cc1 ?
Luciferase inh: inconclusive; NPR1 antag: 3%; 3T3 cytotox: inconclusive; GPT2 inhibitor: 3%[11.5 µM]; HEK293 tox: inconclusive

What do the screens show for `CC(NC(=O)c1csc(N2CCN(c3ccccc3F)CC2)n1)c1ccccc1` (centres undefined)?
Luciferase inh: inactive; NPR1 antag: 3%; 3T3 cytotox: inconclusive; GPT2 inhibitor: -5%; HEK293 tox: 45µM*

Results for CCOC(=O)N1CCN(c2nccc(-c3ccccn3)n2)CC1 ?
Luciferase inh: inactive; NPR1 antag: -4%; 3T3 cytotox: inconclusive; GPT2 inhibitor: 1%; HEK293 tox: inconclusive

Results for COc1ccc(-c2ccccc2C(=O)N2CCC(NC(=O)Cc3cccc(Cl)c3)CC2)nn1 ?
3T3 cytotox: -8%; HEK293 tox: inactive

What do the screens show for `CC(Cn1ccc2ccccc21)NC1CCN(c2ccc(C(=O)N(C)C)cc2)CC1` (centres undefined)?
Luciferase inh: inactive; NPR1 antag: 0%; 3T3 cytotox: -5%; GPT2 inhibitor: inactive; HEK293 tox: -20%

What do the screens show for `COc1ccc(C(=O)N2CCC(c3n[nH]c(=O)n3-c3ccc(C)cc3)CC2)cn1`?
Luciferase inh: inactive; NPR1 antag: 0%; 3T3 cytotox: 28µM*; GPT2 inhibitor: inactive; HEK293 tox: -4%

How did COc1ccc(-c2cc3c(=O)n(CCNC(=O)c4ccccn4)ccn3n2)cc1 do in these assays?
Luciferase inh: 7.9µM*; NPR1 antag: -11%; 3T3 cytotox: -27%; GPT2 inhibitor: -19%; HEK293 tox: -27%

What do the screens show for `COc1ccc(F)cc1-c1cccc(C(=O)NCCNC(=O)Cc2cccc(Cl)c2)c1`?
3T3 cytotox: 40µM*; GPT2 inhibitor: inactive; HEK293 tox: inconclusive

Results for CN1CCC2(C1)CN(CC1CCOCC1)c1ccc(C(=O)Nc3ccccc3)cc12 (centres undefined) ?
Luciferase inh: 50µM*; NPR1 antag: -15%[70.6 µM]; 3T3 cytotox: inconclusive; GPT2 inhibitor: 3%[88.5 µM]; HEK293 tox: 100µM*

Results for O=C(NCc1cccc(Cl)c1)c1cnc2c(c1)N(C(=O)Cc1ccc(O)cc1)CCC2 ?
Luciferase inh: inactive; NPR1 antag: -9%[70.6 µM]; 3T3 cytotox: inconclusive; GPT2 inhibitor: 1%[88.5 µM]; HEK293 tox: inconclusive

How did COCC(=O)N1CC(CNc2ccccc2)C2(C1)CN(c1ccccc1)C2 (centres undefined) do in these assays?
Luciferase inh: inactive; NPR1 antag: -20%[70.6 µM]; 3T3 cytotox: -14%[138 µM]; GPT2 inhibitor: inactive; HEK293 tox: inconclusive

How did OCc1ccc(-c2cc(-c3ccncc3)c3cncn3c2)cc1 do in these assays?
Luciferase inh: inactive; NPR1 antag: 2%[70.6 µM]; 3T3 cytotox: 40µM*; GPT2 inhibitor: -7%[88.5 µM]; HEK293 tox: inconclusive
